This is an account of results in PubChem BioAssay (Tox21).

The structures appear in SMILES notation. The source made the active and inactive calls. Entries that show only a call come without a potency. The call rests on the fitted dose curve.

A short description of the assay: G protein-coupled receptor (GPCR) small molecule agonists, calcium flux assay: HEK293 wild type cell line counter screen (AID 1920065). The note with it: HEK293 WT calcium flux, fluorescence, agonist mode; series mostly up to 57.6 µM. Put shortly:
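Cells were plated and cultured 18 h at 37 C/5% CO2, then loaded with calcium dye for 1 h at 37 C. Compounds in DMSO were pin-transferred in agonist mode, and fluorescence (Ex/Em 480/540) was read kinetically for 3 min at 1 s intervals.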
On the technique in general: Calcium flux is commonly read through the fluorescence of an indicator in the cells.
Take `COc1cc(C)nc(-n2nc(C)cc2OC)n1`: the Potency result was “inactive”.
As to `C=C1C(=C/C=C2\CCC[C@]3(C)[C@@H]([C@H](C)/C=C/[C@@H](O)C4CC4)CC[C@@H]23)C[C@@H](O)C[C@@H]1O`, the Potency result was “inactive”.
Turning to `COc1c2occc2cc2ccc(=O)oc12`, the Potency result was “inactive”.
Under `CC(=O)O[C@@]12CO[C@@H]1C[C@H](O)[C@@]1(C)C(=O)[C@H](O)C3=C(C)[C@@H](OC(=O)[C@H](O)[C@@H](NC(=O)OC(C)(C)C)c4ccccc4)C[C@@](O)([C@@H](OC(=O)c4ccccc4)[C@H]21)C3(C)C` stands “inactive”.
The same measure for `O=P(c1ccccc1)(c1ccccc1)c1ccccc1`: “inactive”.
The same measure for `Nc1cccc2c(N)cccc12`: “inactive”.
Consider `Cc1cnc(C(=O)NCCc2ccc(S(=O)(=O)NC(=O)NC3CCCCC3)cc2)cn1`, for which the Potency entry was “inactive”.
In the case of `CNCC[C@H](Oc1cccc2ccccc12)c1cccs1`, the Potency entry is “inactive”.
`CC1(C)CCC[C@]2(C)[C@H]3CCO[C@]3(C)CC[C@@H]12`: the Potency entry was “inactive”.
On to `O=C(NCC(O)CO)c1c(I)c(C(=O)NCC(O)CO)c(I)c(N(CCO)C(=O)CO)c1I` (stereo not drawn), for which the Potency entry is “inactive”.
`CC[C@@H]([C@H](C)O)n1ncn(-c2ccc(N3CCN(c4ccc(OC[C@@H]5CO[C@@](Cn6cncn6)(c6ccc(F)cc6F)C5)cc4)CC3)cc2)c1=O`: the Potency entry was “inactive”.
Regarding `S=P(N1CC1)(N1CC1)N1CC1`, the Potency entry is “inactive”.
Under `Cc1c(C)n(Cc2ccccc2)c2ccc(C(=O)OCCN(C)C)cc12` stands “inactive”; under `COc1cc(Cl)c(OC)cc1N`, “inactive”.
For the compound `CC(C)(C)c1ccc(C(=O)CCCN2CCC(OC(c3ccccc3)c3ccccc3)CC2)cc1`, the Potency entry is “inactive”.
With `O=C1c2c(O)ccc(O)c2C(=O)c2c(NCCNCCO)ccc(NCCNCCO)c21`, the Potency result is “inactive”.
Under `O=[N+]([O-])c1cc([N+](=O)[O-])c2ccc(S(=O)(=O)O)cc2c1O` stands “inactive”; under `COc1ccc2cc([C@H](C)C(=O)O)ccc2c1`, “inactive”; under `CC1CCCC1`, “inactive”.
Under `CN1[C@@H]2CC(OC(=O)[C@H](CO)c3ccccc3)C[C@H]1[C@@H]1O[C@@H]12` (stereo partly drawn) stands “inactive”.
Under `CCCCOC(=O)c1ccccc1C(=O)OCC(CC)CCCC` (stereo not drawn) stands “inactive”.
As to `CN(C)CCOC(c1ccccc1)c1ccccc1`, the Potency entry was “inactive”.
Consider `CCOC(=O)CC(=O)C(=O)OCC`, for which the Potency result is “inactive”.
The same measure for `Cc1nc(-c2ccccn2)ncc1C(=O)Nn1cc(C)c2cc(F)ccc21`: “inactive”.
Under `COC(=O)[C@H]1[C@H]2C[C@@H]3c4[nH]c5cc(OC)ccc5c4CCN3C[C@H]2C[C@@H](OC(=O)/C=C/c2ccc(O)c(OC)c2)[C@@H]1OC` stands “inactive”; under `CC(C)(C(=O)O)c1ccc(C(O)CCCN2CCC(C(O)(c3ccccc3)c3ccccc3)CC2)cc1` (stereo not drawn), “inactive”.
Under `CCN(CC)CCCC(C)Nc1c2ccc(Cl)cc2nc2ccc(OC)cc12` (stereo not drawn) stands “inactive”.
Turning to `CC(C)(C)c1csc(-c2cc3cc(OCc4ccccc4CC(=O)O)ccc3o2)n1`, the Potency result was “inactive”.
